Compounds with a hit are over-represented: about 4% of the library has one in this group of screens.
PAX8 inh HTS: PAX8 transcriptional activity inhibition; inhibition, % at 12.6 µM; RMG-I TPO-luciferase reporter, SteadyGlo, 24 h; AID 652154; actives 1.2% (n = 360,000);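 active = mean replicate inhibition at least 60% with every replicate also reaching 60%; inconclusive = only one of the two criteria is met; inactive = mean below 60% and not all replicates reaching 60%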;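 note: luciferase light reporting Pax8 driven TPO promoter activity; plate controls were median of neutral control wells for no effect and mitoxantrone controls for full effect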
esBAF inh: blocks esBAF chromatin remodeling in mouse ES cells | Bmi1-luciferase knock-in reporter, 24 h; 100% = twice the neutral-well signal | reporter increase, % at 12.5 µM | actives 2% (n = 350,000) | AID 602393; in the data active = activation above about 40%; inconclusive = no clear call, values can overlap the other calls;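 note: 0% = median of the plate's neutral control wells and 100% = double that signal; a rise in the Bmi1 reporter signal indicates esBAF inhibition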
MITF act: MITF TRPM1 promoter activation in melanoma cells; SK-MEL-5 TRPM1-promoter luciferase, 24 h; % of positive control, neutral wells = 0; activation, % at 12.5 µM; actives 0.75% (n = 300,000); AID 588334;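 active = mean activation of at least 80% with every replicate also reaching 80%; inconclusive = mean reaches 80% but some replicate falls short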;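 note: 0% = neutral control wells and 100% = parthenolide positive control wells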
Wnt bcat act: activates Wnt/beta-catenin signaling in a reporter cell assay; actives 1.2% (n = 300,000); activator, plate reader; activation, % at 9.35 µM; in the data active = activation above about 30%, passing the limit was not always enough; inconclusive = no clear call, values can overlap the other calls;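 note: 0% = neutral control wells and 100% = positive control wells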
MITF TRPM1 inh: inhibitors of MITF-driven TRPM1 promoter in melanoma cells; SK-MEL-5 TRPM1 promoter luciferase, 24 h; inhibition, % at 12.5 µM; actives 0.83% (n = 330,000);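 active = mean inhibition across replicates of 60% or more, whatever share of single replicates reaches that level; inconclusive = some that reach 60%, reason not given; inactive = mean inhibition across replicates below 60%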
EWS-Fli inh: EWS/Fli transcriptional activity inhibition. A673 NR0B1-luciferase reporter, viability-normalised. inhibition, % at 12.6 µM. actives 0.67% (n = 350,000);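 active = mean inhibition of at least 50% after viability correction, with every replicate also passing that limit; inconclusive = mean reaches 50% but only one of two replicates passes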;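 note: firefly luciferase signal divided by Alamar Blue viability fluorescence both relative to DMSO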
Numbers without * were called inactive; ? = inconclusive; nt = no result shown.

SMILES | PAX8 inh HTS | esBAF inh | MITF act | Wnt bcat act | MITF TRPM1 inh | EWS-Fli inh
O=C(Nc1nccs1)c1cc(Cl)ccc1[N+](=O)[O-] | -4 | nt | -10 | nt | 13 | nt
Cc1cc(C)n(-c2nc(-c3ccc(Cl)cc3)cs2)n1 | nt | 51* | 36 | 0 | -39 | nt
COC(=O)c1ccc2c(c1)C(=O)/C(=C/c1ccc(C)cc1)O2 | -32 | 67* | 64 | 5 | -61 | nt
COc1cc(-c2nc3ccccc3s2)ccc1O | nt | ? | 15 | nt | -13 | nt
Cc1ccc(-c2noc(/C=C/c3ccccc3)n2)cc1 | nt | 46* | 68 | nt | -63 | nt
O=C(CNC(=O)c1cccc(Br)c1)N/N=C/c1cccs1 | 31 | -1 | nt | -3 | -2 | -9
O=C1c2ccccc2-c2cccnc21 | 20 | -4 | nt | 2 | nt | 16
O=C(NCCc1ccccc1)c1cccc(NC(=O)C2CCCC2)c1 | -137 | 48* | 22 | 0 | -20 | -102
Cc1cccc(Nc2nc(N)nc(-c3oc4ccccc4c3C)n2)c1 | -50 | 57* | nt | -4 | -25 | 3
CCOC(=O)c1c(C)[nH]c(C(=O)OCc2ccc(C)cc2)c1C | -121 | nt | 71 | 5 | -61 | -50
COc1ccc(C[C@@H]2CCn3cc(nn3)COC[C@H](Cc3ccccc3)NC2=O)cc1 | -10 | nt | nt | nt | nt | -5
Cn1c(C(=O)NCc2ccccn2)cc2c(=O)n3ccccc3nc21 | nt | 54* | ? | nt | -84 | nt
N#Cc1ccc(-c2ccc3c(c2)[C@H]2[C@H](CCN2C(=O)C2CCCC2)[C@H](CO)N3)cc1 | nt | nt | nt | nt | nt | -8
O=C(Nc1ccc(F)cc1F)c1ccc2ncsc2c1 | -186 | 67* | 22 | 5 | -30 | -99
CCOC(=O)c1c(-c2ccccc2)cn2c(C)cc(C)nc12 | -179 | 63* | 67 | 23 | -64 | -93
O=C(N[C@@H]1CC[C@H](CCn2cc(C3CCCC3)nn2)O[C@H]1CO)c1cccnc1 | 10 | nt | nt | nt | nt | nt
Cc1ccc(-c2nnn(CC(=O)N(Cc3cccs3)C(C(=O)NC3CCCC3)c3ccncc3)n2)cc1 (stereo not drawn) | nt | ? | -72 | -2 | 73* | nt
COc1ccccc1S(=O)(=O)N1CC[C@@H]2[C@@H](CO)Nc3ccc(-c4ccc(F)cc4)cc3[C@@H]21 | 71* | -13 | nt | nt | nt | 44
COc1cccc(/C=C(\C#N)c2nc3ccc(C)cc3[nH]2)c1OCC(=O)O | 30 | 51* | 0 | 0 | 1 | 7
Cc1ccc(/C=N/NC(=O)c2cccs2)cc1[N+](=O)[O-] | -185 | nt | 117* | 40* | -106 | nt
CC(C)C1COC(c2cccc3ccccc23)=N1 (stereo not drawn) | -295 | 55* | 74 | 39* | -69 | -111
CCNC(=O)C[C@H]1CC[C@H]2[C@@H](COC[C@@H](O)CN2C(=O)Nc2ccc(Cl)c(Cl)c2)O1 | -7 | 5 | nt | nt | nt | -15
Cc1c(/C=C/C(=O)c2ccccc2O)cnn1C | -276 | 51* | ? | -2 | -78 | -98
O=C(O)c1cccc(N/N=C/C2=C(Cl)c3cc(Cl)ccc3SC2)c1 | -77 | nt | 36 | 40* | -33 | -40
COc1cc(CCC(=O)Nc2nnc(C)s2)cc(OC)c1OC | 29 | -5 | -19 | -3 | 17 | 51*
SMILES | PAX8 inh HTS | esBAF inh | MITF act | Wnt bcat act | MITF TRPM1 inh | EWS-Fli inh
C[C@H]1CN([C@@H](C)CO)C(=O)Cc2cc(NC(=O)CCC(F)(F)F)ccc2O[C@@H]1CN(C)C | -3 | -3 | nt | nt | nt | -4
C[C@@H]1CCCCO[C@@H](CN(C)Cc2ccc(C(F)(F)F)cc2)[C@H](C)CN([C@H](C)CO)C(=O)c2cc(NS(=O)(=O)c3cccs3)ccc2O1 | 89* | 4 | nt | nt | nt | 9
Cc1ccc(/C=N/Nc2cccc(C(=O)O)c2)s1 | 53 | nt | -48 | nt | 52 | nt
COc1cccc(C(=O)NNC(=O)c2cccc3ccccc23)c1 | -37 | 17 | 23 | -3 | -24 | -17
O=C(C(=Cc1ccccc1)CN1CCCCC1)c1ccccc1 | 104* | nt | -97 | -6 | 97* | 58*
Cc1nc(SCCC(=O)O)c2cc(-c3ccccc3)sc2n1 | -4 | -73 | -50 | -1 | 51 | 63*
C[C@@H]1CCCCO[C@H](CN(C)C(=O)Nc2ccc(C(F)(F)F)cc2)[C@@H](C)CN([C@@H](C)CO)C(=O)c2cc(NS(=O)(=O)c3ccc(F)cc3)ccc2O1 | 85* | -3 | nt | nt | nt | -10
CNc1cc(-c2ccc(CC#N)cc2)ncn1 | -192 | 50* | nt | 3 | nt | -82
C[C@@H]1CN([C@@H](C)CO)C(=O)c2cc(NC(=O)CCC(F)(F)F)ccc2O[C@@H](C)CCCCO[C@@H]1CN(C)S(=O)(=O)c1ccccc1 | -8 | -8 | nt | nt | nt | -2
Cc1ccc(-c2nc(C(Cl)Cl)c3ccccc3n2)cc1 | -8 | nt | -20 | 6 | 17 | 59*
Oc1ccc(Cl)cc1-c1cc(-c2ccco2)[nH]n1 | nt | 11 | -4 | 6 | 6 | nt
Cc1ccc(OCc2ccc(C(=O)NN)o2)c([N+](=O)[O-])c1 | -15 | nt | nt | -1 | 0 | -9
CS(=O)(=O)N1CC(=O)N2[C@H](CO)[C@H](c3ccc(C#CCC4CCCC4)cc3)[C@H]2C1 | 76* | nt | nt | nt | nt | -8
Cc1cc(C(=O)Nc2ccc(Br)cn2)sc1C | -183 | 16 | nt | 54* | nt | -105
CCN1[C@H](C(=O)NCc2ccc(F)cc2)[C@@H](CO)[C@@H]2Cn3c(ccc(-c4ccccc4OC)c3=O)[C@@H]21 | nt | -1 | nt | nt | nt | 4
CC(C)CC#Cc1ccc2c(c1)O[C@@H](CN(C)Cc1ccc3c(c1)OCO3)[C@@H](C)CN([C@@H](C)CO)S2(=O)=O | nt | -7 | nt | nt | nt | 58*
Cc1ccc(N/N=C(\C#N)C(=O)c2ccsc2)cc1 | -52 | nt | 1 | 6 | 1 | -21
CO[C@H]1CN(C)C(=O)c2ccc(NC(=O)C3CC3)cc2OC[C@H](C)N(C(=O)NC(C)C)C[C@H]1C | -2 | 2 | nt | nt | nt | -4
O=C(Nc1cc(F)ccc1F)N[C@H]1C=C[C@H](CC(=O)N2CCc3ccccc3C2)O[C@@H]1CO | -15 | -2 | nt | nt | nt | 0
On1onc2c3cc(-c4ccccc4)nc3ccc21 | nt | -62 | -14 | 39* | 16 | -14
O=C(C[C@H]1CC[C@H]2[C@@H](COC[C@H](O)CN2C(=O)Nc2ccccc2)O1)NCCc1ccncc1 | -6 | 4 | nt | nt | nt | -5
O=C(N/N=C/c1ccc(Cl)cc1)c1cc(-c2cccnc2)nc2ccccc12 | 13 | nt | -18 | -7 | 19 | 52*
COc1cccc(OCCCCSc2ncccn2)c1 | nt | 55* | 41 | nt | -38 | nt
Cc1ccc(NC(=O)CCCNC(=O)c2ccc(Cl)cc2)nc1 | -53 | 52* | 44 | 7 | -41 | -39
O=C(Cc1ccccc1)Nc1cc2c(cc1Cl)OCCCO2 | -170 | 64* | 94* | 14 | -96 | -92
CCN(CC)S(=O)(=O)c1ccc(NS(=O)(=O)c2ccc(F)cc2)cc1 | nt | -1 | -3 | nt | -1 | nt
O=c1oc(/C=C/c2ccccc2)nc2sc3c(c12)CCC3 | -19 | nt | 105* | 6 | -101 | nt
O=C(Nc1ccc(F)cc1)N1CC(=O)N2[C@H](C1)[C@H](c1ccc(C#Cc3ccc(F)cc3)cc1)[C@@H]2CO | 68* | nt | nt | nt | nt | -5
COCC(=O)N(C)C[C@@H]1Oc2cc(C#CC3CCCC3)ccc2S(=O)(=O)N([C@H](C)CO)C[C@H]1C | nt | nt | nt | nt | nt | 4

Assay outcomes (PubChem)
